Assay results taken from PubChem BioAssay (EPA / NIEHS).
Activity calls are given as the source filed them. How the source made its calls: active means hit-call score of the fitted dose curve at least 0.9, where 1 is the maximum; inactive means score below 0.9.

Assays:
Details in all cases: mRNA level, 48 h; actives raise or lower the signal
[1] = read-out: Hypoxia-inducible factor 1-alpha (Homo sapiens) (UniProt Q16665); test: LTEA_HepaRG_HIF1A: Life Technologies and Expression Analysis (LTEA) Assay for Hypoxia-inducible factor 1 (HIF1A) Trancription factor using HepaRG (AID 2283503);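 further: HIF1A transcript by TaqMan qRT-PCR normalized to ACTB GAPDH and POLR2A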
In short: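 Gain- or loss-of-signal HIF1A mRNA changes are fitted against a DMSO baseline. HepaRG cultures receive eight concentrations, highest 100 uM, for 48 h in serum-free induction medium with 0.5% DMSO.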

[2] = read-out: 3-Hydroxy-3-Methylglutaryl-CoA Synthase 2 (HMGCS2), HMGCS2 (gene 3158); test: LTEA_HepaRG_HMGCS2: Life Technologies and Expression Analysis (LTEA) Assay for 3-Hydroxy-3-Methylglutaryl-CoA Synthase 2 (HMGCS2) using HepaRG (AID 2283504)
In short: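 Differentiated human HepaRG cells were exposed in duplicate for 48 h in serum-free induction medium to eight concentrations (top 100 uM, half-log steps, 0.5% DMSO). HMGCS2 mRNA was quantified by TaqMan qRT-PCR, normalised to ACTB, GAPDH and POLR2A, then fitted bidirectionally against DMSO.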

HGF (gene 3082) = test: LTEA_HepaRG_HGF: Life Technologies and Expression Analysis (LTEA) Assay for Hepatocyte Growth Facto (HGF) using HepaRG (AID 2283505)
In short: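 Differentiated human HepaRG cells in serum-free induction medium were exposed in duplicate for 48 h to eight concentrations (top 100 uM, half-log steps, 0.5% DMSO). HGF mRNA was quantified by qRT-PCR, normalized to ACTB, GAPDH and POLR2A.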

[3] = read-out: Insulin Like Growth Factor 1 (IGF1), IGF1 (gene 3479); test: LTEA_HepaRG_IGF1: Life Technologies and Expression Analysis (LTEA) Assay for Insulin Like Growth Factor 1 (IGF1) using HepaRG (AID 2283506)
In short: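 qRT-PCR readout of IGF1 mRNA, normalized to three housekeeping genes, after 48 h chemical exposure of HepaRG cells. Concentrations: 8-point half-log series, top 100 uM, 0.5% DMSO vehicle. Gain or loss fitted against DMSO baseline.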

[4] = read-out: Intercellular Adhesion Molecule 1 (ICAM1), ICAM1 (gene 3383); test: LTEA_HepaRG_ICAM1: Life Technologies and Expression Analysis (LTEA) Assay for Intercellular Adhesion Molecule 1 (ICAM1) using HepaRG (AID 2283507)
In short: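 Differentiated HepaRG cells in serum-free induction medium were exposed in duplicate for 48 h to eight half-log concentrations up to 100 uM in 0.5% DMSO. Transcript levels were measured by qRT-PCR normalized to ACTB, GAPDH and POLR2A; bidirectional fits relative to DMSO.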

[5] = read-out: Insulin-like growth factor-binding protein 1 (IGFBP1), IGFBP1 (gene 3484); test: LTEA_HepaRG_IGFBP1: Life Technologies and Expression Analysis (LTEA) Assay for Insulin-like growth factor-binding protein 1 (IGFBP1) using HepaRG (AID 2283508)
In short: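 Differentiated human HepaRG cells in serum-free induction medium were exposed in duplicate for 48 h to eight concentrations, top 100 uM with half-log dilutions, in 0.5% DMSO. Transcript levels came from qRT-PCR normalised to ACTB, GAPDH and POLR2A, fitted bidirectionally against DMSO.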

[6] = read-out: Interleukin 6 (IL6), IL6 (gene 3569); test: LTEA_HepaRG_IL6: Life Technologies and Expression Analysis (LTEA) Assay for Interleukin 6 (IL6) using HepaRG (AID 2283509)
In short: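 Transcript levels, normalized to three housekeeping genes, were quantified by qRT-PCR after 48 h chemical treatment of HepaRG cells. Eight-point half-log series from 100 uM in 0.5% DMSO, duplicates. Fitted both directions against DMSO baseline.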

[7] = read-out: Interleukin 6 Receptor (IL6R), IL6R (gene 3570); test: LTEA_HepaRG_IL6R: Life Technologies and Expression Analysis (LTEA) Assay for Interleukin 6 Receptor (IL6R) using HepaRG (AID 2283510);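 on AC50: TaqMan qRT-PCR signal normalized to ACTB GAPDH and POLR2A housekeeping genes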
In short: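 HepaRG, 48 h exposure, 8-pt half-log series, top 100 uM, 0.5% DMSO vehicle, duplicates. Read-out: TaqMan qRT-PCR of IL6R transcript, housekeeping-gene normalized. Gain or loss fitted relative to DMSO baseline.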

[8] = read-out: Potassium channel subfamily K member 1 (KCNK1), KCNK1 (gene 3775); test: LTEA_HepaRG_KCNK1: Life Technologies and Expression Analysis (LTEA) Assay for Potassium channel subfamily K member 1 (KCNK1) using HepaRG (AID 2283511)
In short: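 KCNK1 transcript measured by TaqMan qRT-PCR against three housekeeping genes, after HepaRG cells were treated 48 h with eight half-log concentrations (top 100 uM, 0.5% DMSO). Curves fitted bidirectionally relative to vehicle.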

[9] = read-out: Keratin 19 (KRT19), KRT19 (gene 3880); test: LTEA_HepaRG_KRT19: Life Technologies and Expression Analysis (LTEA) Assay for Keratin 19 (KRT19) using HepaRG (AID 2283512)
In short: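 Differentiated human HepaRG cells, plated 48 h, were exposed in duplicate for 48 h in serum-free induction medium to eight half-log concentrations up to 100 uM in 0.5% DMSO. KRT19 mRNA was quantified by qRT-PCR, normalized to ACTB, GAPDH and POLR2A, and fitted bidirectionally versus DMSO.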

[10] = read-out: JUN Transcription Factor, JUN (gene 3725); test: LTEA_HepaRG_JUN: Life Technologies and Expression Analysis (LTEA) Assay for JUN Transcription Factor using HepaRG (AID 2283513)
In short: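 HepaRG, 48 h exposure, 8-pt half-log series top 100 uM, 0.5% DMSO, duplicate. JUN mRNA by qRT-PCR (Fluidigm), housekeeping-normalized (ACTB/GAPDH/POLR2A); bidirectional curve fit vs DMSO baseline.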

[11] = read-out: Lipase C (LIPC), LIPC (gene 3990); test: LTEA_HepaRG_LIPC: Life Technologies and Expression Analysis (LTEA) Assay for Lipase C (LIPC) using HepaRG (AID 2283514)
In short: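 LIPC expression was quantified by qRT-PCR against three housekeeping genes (ACTB, GAPDH, POLR2A). Differentiated human HepaRG cells received eight half-log doses (top 100 uM, 0.5% DMSO) in duplicate for 48 h; fitting bidirectional relative to DMSO.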

[12] = read-out: Lipoprotein lipase (LPL), LPL (gene 4023); test: LTEA_HepaRG_LPL: Life Technologies and Expression Analysis (LTEA) Assay for Lipoprotein lipase (LPL) using HepaRG (AID 2283515)
In short: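 LPL transcript levels quantified by TaqMan qRT-PCR against three housekeeping genes after 48 h chemical treatment of HepaRG cells. Eight-point half-log series from 100 uM in 0.5% DMSO, tested in duplicate; bidirectional fitting versus vehicle.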

[13] = read-out: MicroRNA 122 (MIR122), gene 406906; test: LTEA_HepaRG_MIR122: Life Technologies and Expression Analysis (LTEA) Assay for MicroRNA 122 (MIR122) using HepaRG (AID 2283516); further: the transcript read is the microRNA miR-122
In short: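 qRT-PCR read-out (TaqMan, Fluidigm array), normalized to three housekeeping genes; HepaRG cells dosed 48 h at 8 concentrations up to 100 uM in 0.5% DMSO, duplicate; gain or loss fitted against DMSO baseline.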

[14] = read-out: matrix metalloproteinase-10 (MMP10), MMP10 (gene 4319); test: LTEA_HepaRG_MMP10: Life Technologies and Expression Analysis (LTEA) Assay for matrix metalloproteinase-10 (MMP10) using HepaRG (AID 2283517)
In short: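 Expression measured by TaqMan qRT-PCR with ACTB/GAPDH/POLR2A normalisation after 48 h chemical exposure of HepaRG cells. Eight half-log concentrations, top 100 uM, 0.5% DMSO vehicle, duplicates; gain or loss fitted against vehicle.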

MYC, MYC (gene 4609) = test: LTEA_HepaRG_MYC: Life Technologies and Expression Analysis (LTEA) Assay for MYC using HepaRG (AID 2283518)
In short: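 Differentiated human HepaRG cells, plated 48 h then switched to serum-free induction medium, were exposed in duplicate for 48 h to 8-point half-log series up to 100 uM in 0.5% DMSO. MYC mRNA measured by qRT-PCR, normalized to ACTB/GAPDH/POLR2A.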

[15] = read-out: matrix metalloproteinase-3 (MMP3), MMP3 (gene 4314); test: LTEA_HepaRG_MMP3: Life Technologies and Expression Analysis (LTEA) Assay for matrix metalloproteinase-3 (MMP3) using HepaRG (AID 2283519)
In short: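 Fluidigm-based TaqMan qRT-PCR, normalized to ACTB, GAPDH and POLR2A and fitted bidirectionally versus 0.5% DMSO, measured transcript levels. Treatment: duplicate 48 h exposures of HepaRG cells, ~100,000/well, to eight half-log concentrations topping at 100 uM.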

[16] = read-out: Paternally Expressed 10 (PEG10), PEG10 (gene 23089); test: LTEA_HepaRG_PEG10: Life Technologies and Expression Analysis (LTEA) Assay for Paternally Expressed 10 (PEG10) using HepaRG (AID 2283520);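 on AC50: PEG10 transcript by qRT-PCR normalised to ACTB GAPDH and POLR2A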
In short: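 qRT-PCR read-out: PEG10 mRNA normalised to three housekeeping genes, fitted bidirectionally against 0.5% DMSO vehicle. HepaRG cells received test chemicals for 48 h in serum-free induction medium, 8 points, top 100 uM, half-log steps.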

[17] = read-out: Nuclear factor NF-kappa-B p105 subunit (Homo sapiens) (UniProt P19838); test: LTEA_HepaRG_NFKB1: Life Technologies and Expression Analysis (LTEA) Assay for Nuclear Factor Kappa B Subunit 1 (NFKB1) using HepaRG (AID 2283521)
In short: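 Differentiated human HepaRG cells in serum-free induction medium with 0.5% DMSO were exposed for 48 h to eight half-log concentrations, top 100 uM, in duplicate. NFKB1 mRNA measured by Fluidigm TaqMan qRT-PCR, normalised to ACTB, GAPDH and POLR2A; bidirectional fit versus DMSO.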

Measured: AC50

Hypoxia-inducible factor 1-alpha (Homo sapiens), sequence (Q16665 whole entry, looked up): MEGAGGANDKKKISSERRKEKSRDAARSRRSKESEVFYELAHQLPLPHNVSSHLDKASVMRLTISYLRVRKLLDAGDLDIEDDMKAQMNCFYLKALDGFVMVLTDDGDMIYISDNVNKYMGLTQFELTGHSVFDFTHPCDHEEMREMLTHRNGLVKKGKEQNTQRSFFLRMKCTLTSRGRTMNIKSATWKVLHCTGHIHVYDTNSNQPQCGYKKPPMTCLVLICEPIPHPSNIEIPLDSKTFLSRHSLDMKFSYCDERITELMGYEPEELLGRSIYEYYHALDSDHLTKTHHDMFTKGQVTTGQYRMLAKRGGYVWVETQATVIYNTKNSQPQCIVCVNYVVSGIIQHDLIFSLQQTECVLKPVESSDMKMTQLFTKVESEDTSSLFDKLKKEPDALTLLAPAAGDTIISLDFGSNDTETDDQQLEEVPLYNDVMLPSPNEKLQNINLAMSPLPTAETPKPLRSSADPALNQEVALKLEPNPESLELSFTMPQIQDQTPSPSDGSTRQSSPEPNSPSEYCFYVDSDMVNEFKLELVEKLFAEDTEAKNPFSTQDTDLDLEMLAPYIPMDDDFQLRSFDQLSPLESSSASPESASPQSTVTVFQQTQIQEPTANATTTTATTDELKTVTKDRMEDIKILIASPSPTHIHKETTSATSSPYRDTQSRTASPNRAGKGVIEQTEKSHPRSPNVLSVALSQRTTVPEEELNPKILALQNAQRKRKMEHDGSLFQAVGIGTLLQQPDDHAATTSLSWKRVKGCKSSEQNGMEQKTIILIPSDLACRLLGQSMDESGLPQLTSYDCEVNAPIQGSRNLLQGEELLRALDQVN
Nuclear factor NF-kappa-B p105 subunit (Homo sapiens), sequence (P19838 whole entry, looked up): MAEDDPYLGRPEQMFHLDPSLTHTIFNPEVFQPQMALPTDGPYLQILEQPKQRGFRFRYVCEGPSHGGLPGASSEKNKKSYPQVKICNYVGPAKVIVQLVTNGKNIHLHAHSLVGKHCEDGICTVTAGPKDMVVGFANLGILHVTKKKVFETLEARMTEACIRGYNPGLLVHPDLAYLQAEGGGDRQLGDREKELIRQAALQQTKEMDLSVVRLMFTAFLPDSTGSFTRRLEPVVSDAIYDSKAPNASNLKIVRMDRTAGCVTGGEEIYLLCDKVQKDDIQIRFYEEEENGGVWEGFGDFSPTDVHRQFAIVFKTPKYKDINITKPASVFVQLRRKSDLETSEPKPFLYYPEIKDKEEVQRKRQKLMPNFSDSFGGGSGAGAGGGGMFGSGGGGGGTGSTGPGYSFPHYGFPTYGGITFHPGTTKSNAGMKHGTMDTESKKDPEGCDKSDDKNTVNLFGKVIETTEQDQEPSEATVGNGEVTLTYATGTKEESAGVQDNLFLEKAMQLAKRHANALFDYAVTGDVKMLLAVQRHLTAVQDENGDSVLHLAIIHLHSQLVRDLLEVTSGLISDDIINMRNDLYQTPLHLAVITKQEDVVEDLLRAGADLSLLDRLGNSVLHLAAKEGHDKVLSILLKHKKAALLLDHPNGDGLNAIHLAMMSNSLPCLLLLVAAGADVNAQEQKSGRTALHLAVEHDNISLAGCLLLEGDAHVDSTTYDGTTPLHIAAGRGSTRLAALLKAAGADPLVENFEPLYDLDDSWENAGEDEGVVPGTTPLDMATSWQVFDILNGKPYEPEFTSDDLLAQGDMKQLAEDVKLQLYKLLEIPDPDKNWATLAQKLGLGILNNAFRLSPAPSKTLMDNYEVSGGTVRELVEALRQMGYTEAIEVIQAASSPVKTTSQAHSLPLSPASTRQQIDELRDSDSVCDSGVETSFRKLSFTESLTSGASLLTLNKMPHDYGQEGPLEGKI

c1ccc2n[nH]nc2c1
inactive: all assays above

CN1C(=O)CC[C@H]1c1cccnc1
not listed: [1]
inactive: all other assays above

O=C1c2ccccc2C(=O)N1CCc1noc(-c2ccc(CN3CCCCCC3)s2)n1
active: [12] 20.7 µM | [16] 42.2 µM
not listed: [14]
inactive: all other assays above

O=c1ccc2ccccc2o1
not listed: [14]
inactive: all other assays above

Cc1occc1C(=O)Nc1ccc(C(=O)N2CCC(F)(F)/C(=C\C(=O)N3CCC(N4CCCCC4)CC3)c3ccccc32)cc1
active: [2] 31.2 µM | [3] 5.3 µM | [5] 46.1 µM | [6] 51.9 µM | [7] 27.5 µM | [9] 49.6 µM | [11] 45.4 µM | [12] 31.2 µM | [13] 31.2 µM | [16] 48 µM
inactive: [1] | HGF (gene 3082) | [4] | [8] | [10] | MYC, MYC (gene 4609) | [15] | [17]

CC[C@@H]1C[C@H](N(Cc2cc(C(F)(F)F)cc(C(F)(F)F)c2)C(C)=O)c2cc(C(F)(F)F)ccc2N1C(=O)OC(C)C
active: [3] 5.09 µM | [16] 11.6 µM
inactive: all other assays above

CCN(Cc1cccnc1)C(=O)c1cccc(Cl)c1[C@]1(C)C(=O)N(Cc2ccc(OC)cc2OC)c2ccc(Cl)cc21
active: [2] 21.8 µM | HGF (gene 3082) 21.9 µM | [3] 14.4 µM | [4] 21.2 µM | [5] 17.5 µM | [6] 24.9 µM | [7] 19.9 µM | [8] 15 µM | [9] 27 µM | [11] 19.9 µM | [12] 10.4 µM | [13] 18.1 µM | MYC, MYC (gene 4609) 25.3 µM | [16] 10.2 µM | [17] 26.5 µM
inactive: [1] | [10] | [15]
